Test results reported in PubChem BioAssay (Tox21).
Records with an inconclusive call do not appear. Entries that show only a call come without a potency. Calls of active or inactive are those of the source. The call rests on the fitted dose curve; in most records, active means well fitted cell-killing curve with a large enough effect in the repeat runs; inconclusive means weak or mixed curves, or effect the other way; inactive means flat fitted curve, though single readings scatter.

Experiment: qHTS RealTime-Glo MT Cell Viability Assay in HEK293 cells - 0 hour (AID 1224880); further: top concentration of the series differs between compounds; nearly all actives have a fitted effect of over 45% in size
Details: RealTime-Glo luminescence; series mostly up to 76.8 µM
From the text: U.S. Tox21 Program National Center for Advancing Translational Sciences [NCATS] NIH Chemical Genomics Center [NCGC] U.S. Environmental Protection Agency [EPA] National Institutes of Environmental Health Sciences [NIEHS] National Toxicology Program [NTP] U.S. Food and Drug Administration [FDA] Tox21 Assay Overview: Measure of cell viability is critical in the cell-base assay. Analysis of cell viability is necessary for the characterization of cell responses to cytotoxic drugs and environmental stress. A RealTime-Glo MT Cell Viability Assay to monitor cell viability in real time of continues cell culture during 40 hours of compound treatment was used to screen Tox21 10K library compounds in Hek293 cells. The RealTime-Glo MT Cell Viability Assay is a nonlytic, homogeneous, bioluminescent method to measure cell viability in real time using a simple, plate-based method. The assay involves adding NanoLuc luciferase and a cell-permeant prosubstrate to cells in culture. Viable cells reduce the proprietary prosubstrate to generate a substrate for NanoLuc luciferase. This substrate diffuses from cells into the surrounding culture medium, where it is rapidly used by the NanoLuc Enzyme to produce a luminescent signal. The signal correlates with the number of viable cells, making the assay well suited for cytotoxicity studies.
Tox21 Assay Protocol Summary: The mixture of Hek293 cell suspension and reagents were dispensed at 600cells/6 ul/well in 1536-well tissue culture treated black solid bottom plates using a Multidrop dispenser. After the assay plates were incubated at a 37 C/5% CO2 incubator for 5 hours, 23 nL of compounds dissolved in DMSO, positive and negative controls was transferred to the assay plate by a pintool work station. The plates were incubated at 37 C for 40 hours. The luminescence intensity were measured at 0h, 8h, 16h, 24h, 32h and 40h time points using ViewLux plate reader during compound treatment.

Row | Structure (SMILES) | Potency | activity change, negative = cytotoxicity
1 | CC(C)CCCCCCOC(=O)CCCCC(=O)OCCCCCCC(C)C | inactive | 
2 | CC(=O)Oc1ccc2c(c1)CC[C@@H]1[C@@H]2CC[C@]2(C)[C@@H](O)CC[C@@H]12 | inactive | 
3 | CC1(C)O[C@@H]2C[C@H]3[C@@H]4CCC5=CC(=O)C=C[C@]5(C)[C@H]4[C@@H](O)C[C@]3(C)[C@]2(C(=O)CO)O1 | inactive | 
4 | C/C(=N/NC(=O)c1ccncc1)C(=O)O | inactive | 
5 | O=C(OCCOCCO)c1ccccc1Nc1cccc(C(F)(F)F)c1 | inactive | 
6 | Cc1cc(OI)c(C(C)C)cc1-c1cc(C(C)C)c(OI)cc1C | inactive | 
7 | CCOC(=O)CC(=O)C(=O)OCC | inactive | 
8 | CCCCCCCCCOC(C)=O | inactive | 
9 | COc1ccc(CCC(=O)c2c(O)cc(O[C@@H]3O[C@H](CO)[C@@H](O)[C@H](O)[C@H]3O[C@@H]3O[C@@H](C)[C@H](O)[C@@H](O)[C@H]3O)cc2O)cc1O | inactive | 
10 | C/C=C(\C)C(=O)OCCC(C)CCC=C(C)C (stereo not given) | inactive | 
11 | CC1CC(=O)NN=C1c1ccc(NCC(C)(C)NCC(O)COc2cc(Cl)ccc2C#N)cc1 (stereo not given) | inactive | 
12 | CC(CCO)CCc1ccccc1 (stereo not given) | inactive | 
13 | CCOC(=O)/C=C/C(=O)O | inactive | 
14 | C=CCCCCCCCCCCCCCCCC |  | -0.1% [at 6.97 µM] (inactive)
15 | CCc1c2c(nc3ccc(OC(=O)N4CCC(N5CCCCC5)CC4)cc13)-c1cc3c(c(=O)n1C2)COC(=O)[C@]3(O)CC | inactive | 
16 | COC(=O)CC(=O)C(C)(C)C | inactive | 
17 | CCC(C)(O)CCC=C(C)C (stereo not given) | inactive | 
18 | CCCC1C(CC)=CC(CC)=CN1c1ccccc1 (stereo not given) | inactive | 
19 | COc1cc2c(cc1OC)-c1cc(=Nc3c(C)cc(C)cc3C)n(C)c(=O)n1CC2 | inactive | 
20 | Cc1ccc(S)cc1 | inactive | 

Row | Structure (SMILES) | Potency | activity change, negative = cytotoxicity
21 | O=C(O)c1cccc(O)c1 | inactive | 
22 | O=[N+]([O-])c1cccc(S(=O)(=O)NCCNS(=O)(=O)c2cccc([N+](=O)[O-])c2)c1 | inactive | 
23 | CC(C)CCCCCOC(=O)CCCCC(=O)OCCCCCC(C)C | inactive | 
24 | CC(C)C(=O)O | inactive | 
25 | CCCCCCCCCCCC(=O)[O][Sn]([CH2]CCC)([CH2]CCC)[O]C(=O)CCCCCCCCCCC | inactive | 
26 | CCCOC(=O)c1ccc(N)cc1 | inactive | 
27 | COCC(O)CO (stereo not given) | inactive | 
28 | Nc1nccs1 | inactive | 
29 | Fc1ccccc1[C@@H](F)COC1CCC(Nc2ncnc3[nH]ncc23)CC1 (stereo not given in full) | inactive | 
30 | CCCCCCOC(=O)C(C)C | inactive | 
31 | CCOc1cc(N)c(Cl)cc1C(=O)NCC1CN(Cc2ccc(F)cc2)CCO1 (stereo not given) | inactive | 
32 | CCCCCCOC(=O)CCCCCCCC(=O)OCCCCCC | inactive | 
33 | COc1cc2c(N3CCN(C(=O)Nc4ccc(OC(C)C)cc4)CC3)ncnc2cc1OCCCN1CCCCC1 | inactive | 
34 | CCc1nn(CCCN2CCN(c3cccc(Cl)c3)CC2)c(=O)n1CCOc1ccccc1 | inactive | 
35 | CC1(C)C(=O)N(Br)C(=O)N1Cl | inactive | 
36 | Nc1ccc(S(=O)(=O)O)c(N)c1 | inactive | 
37 | CN1Cc2cc(C(=O)N3CCC(C4CCNCC4)CC3)ccc2N[C@@H](CC(=O)O)C1=O | inactive | 
38 | C1COCO1 | inactive | 
39 | CCOC(=O)N1CCC(n2c(=O)[nH]c3cc(Cl)ccc32)CC1 | inactive | 
40 | CC(C)C(OC(=O)c1ccccc1)C(C)(C)COC(=O)c1ccccc1 (stereo not given) | inactive | 
